Bioassay records (PubChem BioAssay)
This is a sample that favours compounds with a hit; in the whole collection about 10% have one here.
Sfp inh – inhibitors of Bacillus subtilis Sfp phosphopantetheinyl transferase; Q9F4F7; Potency, µM, usual class: inhibitors; 310,000 tested, 3.5% active; Biochemical Sfp PPTase activity, qHTS; AID 1490;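 note: the enzyme is Sfp with the accession as filed and its product quenches rhodamine fluorescence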
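With Hepes-Na pH 7.6 buffer containing 10 mM MgCl2, Sfp (15 nM) modified BHQ-2-YbbR (12.5 uM) using rhodamine-CoA (5 uM). Two reads 30 minutes apart at 525/598 nm yielded each well's rate.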
G9a inh – inhibitors of human histone lysine methyltransferase G9a; G9a H3K9 monomethylation, AlphaScreen, 2 h; Potency, µM (titrated, usually from 102 µM), hits mostly inhibitors; 350,000 tested, 8.8% active; note: nearly all actives have a fitted effect of over 75% in size
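Chemiluminescent proximity detection of H3K9 monomethylation, read after 10 min bead incubation in the dark. Reaction: 20 nM G9a, 500 nM biotin-H3K9 peptide, 20 uM SAM cofactor, 2 h, room temperature, following 15 min enzyme-compound preincubation.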
MmCpn inh – inhibitors of Methanococcus maripaludis chaperonin TRiC (MmCpn). purified Mm-Cpn ATPase, ADP Transcreener TR-FRET. Potency, µM (top dose mostly 76.9 µM), most hits filed as inhibitors. AID 504842. 330,000 tested, 0.031% active; note: nearly all actives have a fitted effect of over 80% in size
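Compound-treated chaperonin, 25 nM final, turns over 10 uM ATP at 37°C for 30 min following a 10 min preincubation; ADP generated competes with ADP-d2 for Eu-cryptate antibody, lowering FRET.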
CCT chaperon mod – cytosolic chaperonin activity modulation; purified chaperonin ATPase assay, HTRF ADP detection, 30 min; 360,000 tested, 0.3% active; activity change, % (concentration not given with the values), hits read low; in the data active = activity change below about -30%
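Enzyme 40 or 20 nM (batch-dependent) in Tris pH 7.4/KCl/MgCl2/DTT; cpd 76 uM single point; ATP 10 uM; 30 min 37 °C; Transcreener ADP HTRF detection, 30 min RT; ratio 665/615.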
VDR inhibitor – inhibitors of human vitamin D receptor. Potency, µM, most hits filed as inhibitors. 400,000 tested, 0.93% active. VDR-SRC2-3 peptide fluorescence polarization, 2 h. P11473
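Inhibition of the VDR/SRC2-3 peptide interaction is quantified by fluorescence polarization. Compounds (23 nl, pintool) incubate with the reagents for 2 hours at ambient room temperature.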
PLK1 PBD block – PLK1 (human) polo-box domain binding inhibition | P53350 | Plk1 PBD binding of FITC phosphopeptide, fluorescence polarization | Potency, µM, actives largely listed as inhibitors | 360,000 tested, 2.8% active | AID 720504; note: series mostly up to about 57 µM; nearly all actives have a fitted effect of over 65% in size
Target sequence (P53350 whole entry, looked up, the tested form may be a part): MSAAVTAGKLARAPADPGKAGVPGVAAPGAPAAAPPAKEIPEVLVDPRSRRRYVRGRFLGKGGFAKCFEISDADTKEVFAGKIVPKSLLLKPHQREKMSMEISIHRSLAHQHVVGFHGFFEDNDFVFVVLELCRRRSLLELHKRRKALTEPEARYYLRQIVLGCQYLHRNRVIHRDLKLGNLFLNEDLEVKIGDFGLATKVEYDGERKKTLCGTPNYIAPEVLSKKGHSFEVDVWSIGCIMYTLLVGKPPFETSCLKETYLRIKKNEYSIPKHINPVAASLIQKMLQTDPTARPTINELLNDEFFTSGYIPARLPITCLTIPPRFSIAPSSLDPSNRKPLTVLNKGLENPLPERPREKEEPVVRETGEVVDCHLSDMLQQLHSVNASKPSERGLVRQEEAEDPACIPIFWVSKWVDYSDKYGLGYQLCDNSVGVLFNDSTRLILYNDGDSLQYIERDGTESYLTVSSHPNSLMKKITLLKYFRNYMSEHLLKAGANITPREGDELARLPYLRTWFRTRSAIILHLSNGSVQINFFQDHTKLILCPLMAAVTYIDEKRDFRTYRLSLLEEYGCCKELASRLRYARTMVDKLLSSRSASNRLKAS
Each line names hits and unclear results; the compound was inactive in the other large screens. Unless noted, calls come from the whole dose curve; as a rule, active = well fitted curve in the direction sought with a large enough effect; inconclusive = small, poorly fitted or top-dose-only effect, or another doubt; inactive = no such curve, though single readings can be large; an effect the other way counts as inactive or inconclusive.

CC(C)CCCC(C)C1CCC2C3CC=C4CC(=O)CC[C@@]4(C)C3CC[C@@]12C (some centres not stated)	VDR inhibitor inconclusive (no result: G9a inh, MmCpn inh, CCT chaperon mod, PLK1 PBD block)
COc1ccc(N2C(=O)CSC2c2cccs2)cc1 (configuration not stated)	G9a inh 50.1µM
COc1cccc(NC(=O)COC(=O)COc2ccccc2[N+](=O)[O-])c1	none
COCCn1c(=O)[nH]c2cc(C(=O)NCCCN3CCN(c4ccc(F)cc4)CC3)ccc2c1=O	VDR inhibitor inconclusive
Cn1ccc(=S)c2ccccc21	Sfp inh 35µM, G9a inh 32µM, PLK1 PBD block 12µM
CC1CCC(=O)N(CCSc2ccccc2)CC1 (configuration not stated)	none
N#Cc1c(SCC(=O)Nc2cccc(C(F)(F)F)c2)sc2c(O)cc(=O)[nH]c12	Sfp inh 40µM, G9a inh 45µM, VDR inhibitor inconclusive, PLK1 PBD block 13µM
CCc1cccc(NC(=O)C(Cc2ccccc2)NS(=O)(=O)c2ccc3c(c2)oc(=O)n3C)c1 (configuration not stated)	none (no result: Sfp inh, MmCpn inh, CCT chaperon mod, PLK1 PBD block)
O=c1cc(CN2CCN(Cc3ccccc3)CC2)c2ccc(O)c(O)c2o1	Sfp inh 79µM, G9a inh 35µM
CCOc1ccc(OCC)c(NC(=O)c2cc(S(=O)(=O)N3CCc4ccccc43)cn2C)c1	none (no result: Sfp inh, MmCpn inh, CCT chaperon mod, PLK1 PBD block)
COC(=O)N[C@@H](CCc1ccccc1)[C@]1(C(=O)OC)CCCC1=O	none (no result: G9a inh, MmCpn inh, CCT chaperon mod, PLK1 PBD block)
CCOC(=O)N1CCc2c(sc3c2c(=O)n(-c2ccc(F)cc2)c(=O)n3CC(=O)c2ccccc2)C1	none (no result: Sfp inh, MmCpn inh, CCT chaperon mod, PLK1 PBD block)
Cc1cc(Nc2ccccc2)n(-c2ccc(Br)cc2)n1	G9a inh 50µM, PLK1 PBD block inconclusive
CCN(CC)C(=O)CSc1nnc(-c2ccccc2)n1N	none
CCCC(=O)Nc1ccc2nc(SCc3ccc(C)cc3)sc2c1	none (no result: Sfp inh, MmCpn inh, CCT chaperon mod, PLK1 PBD block)
Brc1ccccc1/C=N/Nc1ccccn1	none
O=C(Cn1cnc2sc3c(c2c1=O)CCCC3)NCC(=O)Nc1c(F)cccc1F	PLK1 PBD block 34µM
NC(=O)c1ccccc1NC(=O)c1ccccc1Cl	none
CCN(CC)CCNC(=O)c1[nH]c2ccccc2c1Sc1ccc(Cl)cc1	none (no result: Sfp inh, MmCpn inh, CCT chaperon mod, PLK1 PBD block)
CSc1ccccc1C(=O)NC1CCSc2ccccc21 (configuration not stated)	G9a inh 39.8µM
Cc1ccc2cc(C(c3nnnn3Cc3ccccc3)N3CCc4ccccc43)c(=O)[nH]c2c1C (configuration not stated)	Sfp inh 50µM, G9a inh 20µM, MmCpn inh inconclusive
COc1cc(C)c(Cl)cc1S(=O)(=O)NCc1ccco1	none
CCCn1c2ccc(C)cc2c2n[nH]c(=S)nc21	Sfp inh 39.8µM, G9a inh inconclusive, PLK1 PBD block 26.7µM
Cc1ccsc1/C=C1/SC(N2CC(C)OC(C)C2)=NC1=O (configuration not stated)	Sfp inh 56µM, G9a inh 45µM, PLK1 PBD block 30µM
Cc1nn(Cc2ccc(Cl)cc2)c2sc(C(=O)O)cc12	G9a inh 1µM
C#CCOCCOCCOCCNc1nc(N2CCN(C(=O)[C@H]([C@@H](C)CC)n3cc([C@@H](N)CC(C)C)nn3)CC2)nc(N2CCN(C(=O)[C@H](Cc3cc4ccccc4[nH]3)n3cc([C@@H](N)CC(C)C)nn3)CC2)n1	G9a inh inconclusive, MmCpn inh inconclusive (no result: CCT chaperon mod, VDR inhibitor, PLK1 PBD block)
Cc1cc(NC(=O)CSc2nc3c([nH]c4ccccc43)c(=O)n2-c2ccccc2)no1	none (no result: Sfp inh, MmCpn inh, CCT chaperon mod, PLK1 PBD block)
COc1ccc(OCC(=O)Nc2c(C(=O)N3CCN(C)CC3)oc3ccccc23)cc1	PLK1 PBD block 30µM
CC1Cc2ccccc2N1Cc1cc(=O)n2ccsc2n1 (configuration not stated)	G9a inh inconclusive, PLK1 PBD block 24µM
COc1cc(OC)c(C2CC(=O)N3CN(c4ccccc4C)CSC3=C2C#N)cc1OC (configuration not stated)	Sfp inh 4µM, G9a inh inconclusive (no result: CCT chaperon mod, VDR inhibitor, PLK1 PBD block)
Cc1ccc(CSCCC(=O)NCc2ccc(F)cc2Cl)cc1	none (no result: Sfp inh, MmCpn inh, CCT chaperon mod, PLK1 PBD block)
COc1ccc(C(C)=O)cc1Cn1cnc2c(cnn2C)c1=O	VDR inhibitor inconclusive, PLK1 PBD block 19µM
COc1ccc(Nc2cc(C(=O)NCCCN3CCN(c4ccccc4F)CC3)c3ccccc3n2)c(OC)c1	G9a inh 13µM (no result: Sfp inh, MmCpn inh, CCT chaperon mod, PLK1 PBD block)
